Experimental findings from PubChem BioAssay (NCI) are described below.

Structures are written as SMILES. Compounds without any hit were thinned out: in the full panel of roughly 79,000, 15% have a hit. A number with no mark means an inactive call. Activity calls are given as the source filed them. Cut-off read from the data, not from the text of the source: active = growth inhibition above about 70%; inactive = the rest.

The nature of experiment [1]: NCI Yeast Anticancer Drug Screen. Data for the rad50 strain (AID 155).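 Note: 0% = growth of vehicle-only cultures of the same strain.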 As to conditions: S. cerevisiae rad50 strain growth inhibition; at 50.0 µM; active compounds read high. The method in brief:
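Readout: growth inhibition relative to vehicle-treated cultures. Compound exposure was carried out in a genetically defined yeast strain deficient in DNA damage repair.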

A short description of experiment [2]: NCI Yeast Anticancer Drug Screen. Data for the mec2-1 strain (AID 157). The following applies: S. cerevisiae mec2-1 strain, at 50.0 µM, active compounds read high. A digest of the protocol:
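Each compound was tested on mec2-1 yeast, a strain altered in DNA damage repair or cell cycle control. Growth inhibition is reported relative to vehicle.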

The nature of experiment [3]: NCI Yeast Anticancer Drug Screen. Data for the sgs1 mgt1 strain (AID 161).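 Note: 0% = growth of cultures given vehicle only.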 As to conditions: S. cerevisiae sgs1 mgt1 strain, at 50.0 µM, active compounds read high. The method in brief: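 Test agents were incubated with a DNA-repair-mutant yeast strain. Growth was then read and compared against vehicle-treated controls.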
Experiment [4] in a line: NCI Yeast Anticancer Drug Screen. Data for the cln2 rad14 strain (AID 165).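 Note: 0% = growth equal to vehicle treated cultures.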 The following applies: S. cerevisiae cln2 rad14 strain, at 50.0 µM, active compounds read high. A digest of the protocol: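 Test compounds were added to cln2 rad14 yeast cultures; inhibition of growth was then determined by comparison with vehicle treatment.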
Experiment [5] is described as follows: NCI Yeast Anticancer Drug Screen. Data for the bub3 strain (AID 167). The following applies: S. cerevisiae bub3 mutant strain, at 50.0 µM, active compounds read high. The method in brief:
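Readout: yeast growth inhibition, expressed relative to vehicle-only wells. The test organism is a mutant strain from a panel with lesions in DNA repair or checkpoint genes.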

The nature of experiment [6]: NCI Yeast Anticancer Drug Screen. Data for the mlh1 rad18 strain (AID 175). The following applies: S. cerevisiae mlh1 rad18 strain growth inhibition; at 50.0 µM; active compounds read high. The method in brief:
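Inhibition values reflect reduced growth of mutant yeast versus vehicle-treated controls following compound exposure; the mutations affect DNA damage repair.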

`O=C(O)CO`: the growth inhibition is -7.7% in experiment [1]; 3.05% in experiment [2]; -6.25% in experiment [3]; -1.25% in experiment [4]; -9.15% in experiment [5]; -29.1% in experiment [6].

Consider `CCc1cc(C)cc(C(C)(C)C)c1`, for which the growth inhibition in experiment [1] was 12.4%; in experiment [2] it was -17.8%; in experiment [3] it was 25.1%; in experiment [4], 7.15%; in experiment [5], -8.35%; in experiment [6] it was 22%.

As for `CC(C)([NH-])C[NH-].O=C(O)CCO.[Pt+2]`, the growth inhibition in experiment [1] is 27.8%; in experiment [2] it was -8.8%; in experiment [3], -2.8%; in experiment [4], 17.6%; in experiment [5], 8.65%; in experiment [6], 14.2%.

On to `Cc1cccc(NC(=O)Oc2cc(C)c(Cl)cc2C(C)C)c1`, for which the growth inhibition in experiment [1] was 93% (active); in experiment [2], 98.9% (active); in experiment [3], 96.8% (active); in experiment [4], 93.3% (active); in experiment [5], 98.5% (active); in experiment [6] it was 98% (active).

For `Cn1c(CC(O)c2nc3ccccc3n2C)nc2ccccc21` (stereo not given), the growth inhibition in experiment [1] was -18.7%; in experiment [2], -18.6%; in experiment [3], -10.2%; in experiment [4] it was -8.75%; in experiment [5], -23.8%; in experiment [6], -33.5%.

With `Cc1cccc(C(=O)N(C)C(c2ccco2)P(=O)(c2ccccc2)c2ccccc2)c1` (stereo not given), the growth inhibition was 19.9% in experiment [1]; -16.4% in experiment [2]; 68.2% in experiment [3]; 27.1% in experiment [4]; 33.1% in experiment [5]; 2.9% in experiment [6].

For `COC(=O)C1(C)C=CC(=O)C2(C)C1C(O)C1OC3CC(c4ccoc4)C(C)=C3C1(C)C2CC(=O)O` (stereo not given), the growth inhibition is 19.9% in experiment [1]; -7% in experiment [2]; 20.1% in experiment [3]; 12.4% in experiment [4]; 10.8% in experiment [5]; -21.3% in experiment [6].

Turning to `Cc1ccc(C(c2ccc(C)c(C)c2)C(O)C(O)C(O)C(O)CO)cc1C` (stereo not given), the growth inhibition in experiment [1] is -4.8%; in experiment [2], -2.6%; in experiment [3] it was -2.9%; in experiment [4], 1.6%; in experiment [5] it was -6.05%; in experiment [6] it was -18.4%.

Turning to `COC(C)C(NC=O)C(=O)O` (stereo not given), the growth inhibition in experiment [1] is 18.8%; in experiment [2], 10.9%; in experiment [3], 7.45%; in experiment [4] it was 8.65%; in experiment [5], 9.95%; in experiment [6], 1.9%.

Take `COc1c(O)ccc(C(=O)O)c1N`: the growth inhibition in experiment [1] was 13%; in experiment [2] it was 6.55%; in experiment [3], 14.1%; in experiment [4], 10.1%; in experiment [5], 8.95%; in experiment [6] it was -17.4%.

Turning to `CCOCCOC(=O)C1CCCC1=O` (stereo not given), the growth inhibition in experiment [1] was -5.25%; in experiment [2], -11.3%; in experiment [3] it was -34.9%; in experiment [4], -10.1%; in experiment [5], -11.2%; in experiment [6], -8.45%.

In the case of `CC1C(=O)C23CC1CCC2C12COC(O)C1C(C)(C)C(O)CC2OC3=O` (stereo not given), the growth inhibition in experiment [1] was -10.4%; in experiment [2], -5.95%; in experiment [3] it was -12.7%; in experiment [4] it was 17.1%; in experiment [5], -43.6%; in experiment [6], -16.4%.

For `COC(=O)/C(C)=C1\C=C(C)CC(C)(C)C1`, the growth inhibition in experiment [1] is -4.3%; in experiment [2] it was -25.1%; in experiment [3] it was -10.6%; in experiment [4] it was 1%; in experiment [5], -23.9%; in experiment [6], -2.3%.

With `O=C(O)/C=C/C(=O)Nc1cccc(C(F)(F)F)c1`, the growth inhibition in experiment [1] was -3.5%; in experiment [2], 0.35%; in experiment [3], -17.5%; in experiment [4] it was -6.85%; in experiment [5] it was -15.7%; in experiment [6] it was -9.7%.

`C=CCCCCCCCCC(=O)OC1CCCCC1`: the growth inhibition is -9.25% in experiment [1]; 0.2% in experiment [2]; 11.1% in experiment [3]; -23.1% in experiment [4]; 15.4% in experiment [5]; 6.15% in experiment [6].

For the compound `CCOC(=O)/C(=C/n1c(=S)[nH]c2ccc([N+](=O)[O-])cc21)C(=O)c1ccccc1`, the growth inhibition in experiment [1] was -7.55%; in experiment [2], -44.8%; in experiment [3], -12.9%; in experiment [4] it was -1.35%; in experiment [5] it was -16.7%; in experiment [6], -4.65%.

For the compound `COc1ccc2c(c1)CCC(c1nc3ccc(C)cc3[nH]c1=O)C2=O` (stereo not given), the growth inhibition in experiment [1] is 7.95%; in experiment [2], 8.5%; in experiment [3] it was 7.95%; in experiment [4], 9.1%; in experiment [5], -4.65%; in experiment [6], 22.6%.

With `O=[N+]([O-])c1cccc(Cc2nncc3ccccc23)c1`, the growth inhibition in experiment [1] was 4.15%; in experiment [2], 35.9%; in experiment [3], 17.6%; in experiment [4], 0.05%; in experiment [5] it was 44.5%; in experiment [6], 17.7%.

For the compound `O=C1C2C3CCC(C3)C2N1Cc1ccccc1` (stereo not given), the growth inhibition in experiment [1] was 5.8%; in experiment [2], -1.65%; in experiment [3], -2.15%; in experiment [4], -27.2%; in experiment [5] it was 13.6%; in experiment [6] it was -14.8%.

In the case of `C=CCCCCCCCCCCCCCC`, the growth inhibition in experiment [1] is -0.85%; in experiment [2] it was -2.3%; in experiment [3] it was -4%; in experiment [4], 10%; in experiment [5], -7.5%; in experiment [6] it was 26.9%.
